According to PubChem BioAssay AID1159580 (chemical genetic matrix, 2015):
The whole screen tested about 5,500 compounds, of which about 2,000 (36%) were called active. Inconclusive results (about 18%) are left out. Cut-off read from the data, not from the text of the source: active = normalized growth mostly below about 0.91 (no sharp cut-off); inconclusive = no clear call, values can overlap the other calls; inactive = mostly above about 0.92. The list shows a part of the results.

Test: chemical genetic growth profiling, strain panel (AID 1159580);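 note: tested at 20 µM; growth read once vehicle control cultures reached saturation at 30 °C; 1 = growth at the plate median or of vehicle wells; lower values mean less growth of the strain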
Settings: S. cerevisiae deletion strains, growth OD
[1] = locus YAL013W, strain DEP1, active compounds read low
[2] = locus YBR229C, strain ROT2, active compounds read low
[3] = locus YCL061C, strain MRC1, active compounds read low
[4] = locus YDL101C, strain DUN1, active compounds read low
[5] = locus YDR150W, strain NUM1, active compounds read low
[6] = locus YEL061C, strain CIN8, active compounds read low
[7] = locus YGR078C, strain PAC10, active compounds read low
[8] = locus YHR030C, strain SLT2, active compounds read low
[9] = locus YHR087W, strain rtc3, active compounds read low
[10] = locus YJR043C, strain POL32, active compounds read low
[11] = locus YJR075W, strain HOC1, active compounds read low
[12] = locus YLR039C, strain RIC1, active compounds read low
[13] = locus YLR058C, strain SHM2 (second series), active compounds read low
[14] = locus YLR085C, strain ARP6, active compounds read low
[15] = locus YLR262C, strain YPT6, active compounds read low
[16] = locus YML094W, strain GIM5, active compounds read low
[17] = locus YMR219W, strain ESC1, active compounds read low
[18] = locus YMR263W, strain SAP30, active compounds read low
[19] = locus YNL153C, strain GIM3, active compounds read low
[20] = locus YNL298W, strain CLA4 (second series), active compounds read low
[21] = locus YNL322C, strain KRE1, active compounds read low
[22] = locus YNR030W, strain Alg12, active compounds read low
[23] = locus YPL055C, strain LGE1, active compounds read low
[24] = locus YPL241C, strain CIN2, active compounds read low
[25] = locus YPR135W, strain CTF4, active compounds read low

Measured: normalized growth

CCOC(=O)C(c1ccccc1)C(Nc1ccc(Cl)c(Cl)c1)c1ccccn1 (stereo not given)
active: [12] 1.21 [resistant]
inactive: [1] 1.01 | [2] 1.01 | [3] 1.02 | [4] 1.03 | [5] 1.02 | [6] 0.996 | [7] 1.01 | [8] 1.11 | [9] 0.986 | [10] 1.03 | [11] 1.03 | locus YKL190W, strain CNB1, active compounds read low 1.01 | [13] 1.01 | [14] 1.02 | [15] 1.15 | [16] 1.01 | [17] 1 | [18] 0.985 | locus YNL128W, strain TEP1, active compounds read low 1.03 | [19] 1.01 | [20] 1.01 | [21] 1.01 | [22] 1.01 | [23] 0.995 | [24] 1.01 | [25] 1.01

CCOC(=O)CNc1ccc(Cl)c(Cl)c1
inactive: [1] 0.949 | [2] 0.969 | [3] 0.977 | [4] 0.974 | [5] 0.967 | [6] 0.986 | [7] 0.958 | locus YGR229C, strain SMI1, active compounds read low 0.998 | [8] 0.746 | [9] 0.978 | locus YJL187C, strain SWE1, active compounds read low 0.973 | [10] 0.974 | [11] 0.927 | [12] 0.971 | [13] 0.97 | [14] 0.876 | [15] 0.975 | [16] 0.973 | [17] 0.974 | [18] 0.946 | locus YMR307W, strain GAS1, active compounds read low 0.986 | [19] 0.962 | [20] 0.931 | [21] 0.971 | [22] 0.995 | [23] 0.87 | [24] 1 | [25] 0.906
